Legend:
Assay type in all cases: functional
[1] = target: Solute carrier family 2, facilitated glucose transporter member 1 (Homo sapiens) (UniProt P11166); experiment: ST_JUDE_LEISH: Cytotoxicity at 2uM final concentration against transgenic Leishmania Mexicana promastigotes LmGLUT1 that are glucose transport deficient and complemented with the human glucose transporter GLUT1. Activity is measured by DNA content using SYBR green in vitro
[2] = target: Hexose transporter 1 (Plasmodium falciparum) (UniProt O97467); experiment: ST_JUDE_LEISH: Cytotoxicity at 2uM final concentration against transgenic Leishmania Mexicana promastigotes LmPfHT that are glucose transport deficient and complemented with the Plasmodium falciparum hexose transporter. Activity is measured by DNA content using SYBR green in vitro
[3] = target: Glucose transporter (Leishmania mexicana) (UniProt O61059); experiment: ST_JUDE_LEISH: Cytotoxicity at 2uM final concentration against transgenic Leishmania Mexicana promastigotes LmGT2 that are glucose transport deficient and complemented with the L. Mexicana glucose transporter 2. Activity is measured by DNA content using SYBR green in vitro

Solute carrier family 2, facilitated glucose transporter member 1 (Homo sapiens), sequence (P11166 whole entry): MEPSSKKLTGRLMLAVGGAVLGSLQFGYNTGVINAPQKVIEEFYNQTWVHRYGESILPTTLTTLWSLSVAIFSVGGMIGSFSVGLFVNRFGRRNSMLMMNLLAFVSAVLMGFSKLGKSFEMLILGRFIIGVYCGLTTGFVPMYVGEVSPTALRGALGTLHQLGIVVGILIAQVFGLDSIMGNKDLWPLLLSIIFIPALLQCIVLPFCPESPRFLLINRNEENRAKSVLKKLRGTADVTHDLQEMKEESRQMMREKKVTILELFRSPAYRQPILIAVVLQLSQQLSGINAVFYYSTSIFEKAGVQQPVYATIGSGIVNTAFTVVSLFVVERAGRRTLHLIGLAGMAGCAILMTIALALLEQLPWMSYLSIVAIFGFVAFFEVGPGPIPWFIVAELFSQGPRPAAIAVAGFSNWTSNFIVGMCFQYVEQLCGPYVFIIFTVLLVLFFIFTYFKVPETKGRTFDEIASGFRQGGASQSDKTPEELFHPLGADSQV

SMILES | inhibition [1] [%] | inhibition [2] [%] | inhibition [3] [%]
COc1ccccc1C1CCN(C2CCC(NC(=O)/C=C/c3cc(F)cc(C(F)(F)F)c3)CC2)CC1 (stereo unspecified) | -0.82 | 0.7 | 1.96
CC(=O)Oc1cc(C)ccc1C1CCN(CCCCNC(=O)c2ccc(-c3ccc(C(F)(F)F)cc3)cc2)CC1 | 1.9 | 2.04 | 1.11
COc1cccc(NC(=O)NC2CCN(CCCCCNC(=O)/C=C/c3ccc(Cl)c(Cl)c3)CC2)c1 | 0.13 | 0.47 | 3.52
CCN(CC)CCNc1nc(C=Cc2ccc(Cl)cc2)nc2cc3ccccc3cc12 | -0.78 | -0.58 | -1.66
Cc1cc(C2CCN(CCCCNC(=O)c3ccc(NC(=O)c4ccc(Cl)cc4)cc3)CC2)c(C)cc1OCc1cccnc1 | 0.04 | -0.98 | -0.82
COc1cc(OC)cc(C(=O)Nc2ccc(Nc3nc(C)cc(N(C)C)n3)cc2)c1 | 6.01 | 12.8 | 6.54
COc1cccc2sc(N3CCN(C(=O)c4ccc([N+](=O)[O-])o4)CC3)nc12 | 2.53 | 11.9 | 4.81
COc1ccc(Nc2nc(C)cc(NC3CCCC3)n2)cc1 | 29.2 | 26.2 | 17.7
CN(C)Cc1cc2c(O)c(Cc3ccccc3)ccc2o1 | 2.65 | 4.63 | 3.94
OCCN1CCN(c2nc(Nc3cccc(F)c3)c3cnn(-c4ccccc4)c3n2)CC1 | 3.91 | 0.94 | -2.4
Cc1noc(-c2cccs2)c1C(=O)NC(C)c1cccc2ccccc12 (stereo unspecified) | -0.34 | 0.45 | 0.18
COc1ccc(N(c2nc(-c3cc(Cl)ccc3Cl)cs2)C2CCNC2)cc1 (stereo unspecified) | 4.89 | 4.65 | 1.24
